Results: PubChem BioAssay (NCI)
About 83,000 compounds went through this panel and 20% of them were active in at least one assay; those are over-represented in the sample as a whole.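 Cells were grown in 96-well plates and exposed to the test compound at a single concentration for 48 hours; results are reported as percent growth, with values below 10 considered active.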 A number with no mark means an inactive call. Calls of active or inactive are those of the source.

system: MDA-MB-468 breast; assay: NCI-60 one-dose screen, 48 h (100 = growth as untreated, 0 = no growth, -100 = all killed); conditions: 10 µM unless noted

| Structure (SMILES) | growth |
| --- | --- |
| C/C(=C\CCc1ccoc1)CC/C=C(\C)CCCN1CCOCC1 | 5.68% (active) |
| N#C/C(=N\Nc1ccc(F)cc1)C(=O)Nc1cc(-c2ccccc2)nn1-c1ccccc1 | -21% (active) |
| NC(=O)CN1C(=O)c2ccccc2C1=O | 107% |
| O=C(CCC(=O)N1CCOCC1)OCCCCCCSc1ccc([N+](=O)[O-])c2nonc12 | -43.1% (active) |
| CC(C)=NNC(N)=S | 10.6% |
| COC(=O)/C=C1\SC(=Nc2ccc(F)cc2)N(CCc2c[nH]c3ccccc23)C1=O | 125% |
| O=Cc1ccc(-c2cn3ccnc3c(-c3ccc4ncn(Cc5ccccc5)c4c3)n2)cc1 | 105% |
| Cc1ccccc1CCO | 97.5% |
| O=C(CCc1nnc2sc(-c3ccc(Cl)cc3Cl)nn12)c1nc2ncccc2[nH]1 | -66% (active) |
| CCCCc1n(Cc2ccc3ccccc3c2)cc[n+]1Cc1ccc2ccccc2c1 | -55.2% (active) |
| CCN1C(=S)N(c2ccccc2)C2NC(=O)N(/N=C/C=C/c3ccccc3OC)C21 (stereo not given) | 79% |
| C/C(=C(/c1ccc(O)cc1)c1ccc(OCCN2CCCCCC2)cc1)c1ccccc1 | 31.8% |
| CN(C)C(=O)c1cc2cnc(Nc3ccc(-c4csc5c(=O)cc(N6CCOCC6)oc45)cc3)nc2n1C1CCCC1 | -5.41% (active) |
| Cc1oc2ncnc(Nc3ccccc3)c2c1C(=O)NCCO | 109% |
| O=S(=O)(Nc1cc(Sc2cccc3cccnc23)c(O)c2ccccc12)c1ccc(F)cc1 | -46.6% (active) |
| CCN(CC)c1ccc2cc(C(=O)NCCOCCOCCOCCn3cc(CCC(=O)Nc4ccc(C(=O)c5ccc(NC(=O)OC(C)(C)C)cc5)cc4)nn3)c(=O)oc2c1 | 51.3% |
| CN(C)C(C)(C)CC(C)(C)C | 116% |
| CC(C)(C)c1ccc(O)c(C2CCCCC2)c1 | 111% |
| CCOC(=O)C(=O)Cc1cccnn1 | 102% |
| CC1=CC(=O)N(c2cccc3c(N4C(=O)C=C(C)C4=O)cccc23)C1=O | 23.6% |

| Structure (SMILES) | growth |
| --- | --- |
| CCO/C=C1\SC(=S)N(c2cccc(C)c2)C1=O | 102% |
| CCNC(=O)Oc1ccc(/C(=C(\C)c2ccccc2)c2ccc(OCCN(CC)CC)cc2)cc1 | 79.3% |
| O=[N+]([O-])c1ccc(C(c2ccccc2)c2ccccc2)cc1 | 101% |
| Nc1ccc(-c2nnc(SCc3ccc(O)c4ncccc34)o2)cc1 | -20.7% (active) |
| COc1ccc2c(c1OC)O/C(=C\c1ncc([N+](=O)[O-])n1C)C2=O | 69.9% |
| CC1(n2nnnc2N2CCCN(c3ncccc3N)CC2)CCC1 | 93% |
| COC(=O)C1=Nc2ccc(F)cc2/C1=C\c1sc(Nc2ccc(O)cc2)nc1O | 56.1% |
| CCOc1ccc(/C=C\C(=O)O)cc1 | 121% |
| O=C(Nc1ccc(Oc2ccc(Nc3nc4ccccc4s3)cc2)cc1)Nc1ccc(Cl)c(Cl)c1 | 8.01% (active) |
| COc1ccc(-c2nc3ccc(-c4nc5ccc(N6CCN(C)CC6)cc5[nH]4)cc3[nH]2)cc1OC | -30.1% (active) |
| CC(C)CCC(=O)[C@@H](C)[C@H]1[C@@H](OC2OCC(O)C(O)C2NS(C)(=O)=O)C[C@H]2[C@@H]3CC=C4C[C@@H](O)CC[C@]4(C)[C@H]3CC[C@]12C (stereo not given in full) | 43.8% |
| COC(OC)C1(c2ccccc2)NC(=O)NC1=O (stereo not given) | 113% |
| COc1ccc(-c2nc(-c3ccccc3OCc3ccccc3OC)nc(C)c2C(C)=O)cc1 | 72% |
| CCCCOP(=O)(OCCCC)C(C(=O)OCC)C(CC(=O)OCC)C(=O)OCC (stereo not given) | 124% |
| Nc1ncnc2c1ccn2-c1cccc(NC(=O)c2cccc(C(F)(F)F)c2)c1 | 31.3% |
| COc1ccc(-c2nn(-c3cccc(NC(=O)c4ccc(N5CCOCC5)c(C(F)(F)F)c4)c3)cc2-c2ccncc2)cc1Cl | 80.6% |
| CC1CC(C(C)(C)C)C(=O)C(C(C)(C)C)C1 (stereo not given) | 99.8% |
| O=[N+]([O-])c1ccc(C(Br)c2ccc([N+](=O)[O-])cc2)cc1 | 112% |
| O=C1Nc2ccc(F)cc2/C1=C/c1nc(-c2ccc(F)cc2)n2ccccc12 | 113% |
| c1cc(NCCc2ccncc2)nc(-n2cnc3ccccc32)c1 | 95% |
